About 83,000 compounds went through this panel and 20% of them were active in at least one assay; those are over-represented in the sample as a whole.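 Growth was measured after 48 h exposure to one concentration of compound in 96-well plates. Values under 10 count as active.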 Unmarked numbers belong to inactive results. Active and inactive are the calls of the source.
System: OVCAR-8 ovarian
Assay: NCI-60 one-dose screen, 48 h (100 = growth as untreated, 0 = no growth, -100 = all killed)
Conditions: 10 µM unless noted

| Structure (SMILES) | growth |
| --- | --- |
| CCN(CC)c1ccc2cc(NC(=O)OCCNC(=O)CCNC(=O)[C@H](CC(C)C)NC(=O)C(C)(C)NC(=O)C(C)(C)NC(=O)[C@H](CC(C)C)NC(=O)CCNC(=O)C(C)(C)NC(=O)[C@H](CC(C)C)NC(=O)CCNC(=O)[C@@](C)(CC)NC(=O)[C@H](C)NC(=O)CCNC(=O)C(C)(C)NC(=O)[C@H](C)NC(=O)[C@@H]3CCCN3C(=O)[C@@](C)(CC)NC(=O)[C@H](Cc3ccccc3)NC(=O)C3CCCN3C(=O)C(C)(C)NC(=O)C3CCCN3C(=O)C(C)(C)NC(C)=O)c(=O)oc2c1 (stereo partly specified) | -74.8% (active) |
| COc1cc(NCc2cn(-c3ccc(C(=O)O)cc3)nc2-c2ccc(C(=O)O)cc2)cc(OC)c1OC | 101% |
| CC(C)CCSc1nc(N)nc2nc[nH]c12 | 94.1% |

System: OVCAR-5 ovarian
Assay: as above
Conditions: 10 µM unless noted

| Structure (SMILES) | growth |
| --- | --- |
| CC1=CC[C@@H]2C(C)(C)C(=O)CC[C@@]2(C)[C@@H]1COc1ccc2ccc(=O)oc2c1 | 98% |
| COc1ccc(/C=C2\N=C(Nc3ccccc3)N(NC(=O)c3ccccn3)C2=O)cc1 | 122% |
| COc1ncc(-c2ccc3nccc(C#CCCCCC(=O)NO)c3c2)cc1NS(=O)(=O)c1ccc(F)cc1F | 4.43% (active) |
| COc1ccc2c(c1)C(C)Cc1c(Cl)ncnc1N2C (stereo unspecified) | 41.5% |
| CC[C@@H]1NC(=O)[C@@H]2CCCCN2C(=O)[C@@H]2CCCN2C(=O)[C@@H](NC(=O)[C@H](Cc2cc(F)cc(F)c2)NC(=O)Nc2ccc(C3CC3)cc2F)[C@H](C)OC(=O)[C@@H]2C[C@@H](C)CN2C1=O | -1.92% (active) |
| CCN(CC)c1cc(N)c(Cc2c(N)cc(N(CC)CC)cc2Cl)c(Cl)c1 | 92.3% |
| O=C1COCCN1c1ccc(Nc2nc(Cl)nc(N3CCOCC3)n2)cc1 | 88.3% |
| Cn1cc(-c2nnc(-c3cn(C)c4ncc(Br)cc34)s2)c2cc(Br)ccc21 | 88.6% |
| Nc1ccc2c(c1)Cc1cc(NC(=O)C(F)(F)F)ccc1-2 | 114% |
| COc1ccc(-c2cc(-c3ccc(Cl)cc3)nc(NCCCCNc3ccnc4cc(Cl)ccc34)n2)cc1 | 96.2% |
| C#C[C@]1(O)CC[C@H]2[C@@H]3CC=C4c5nc(Nc6ccc(OC)cc6OC)sc5CC[C@]4(C)[C@H]3CC[C@@]21C | 51.7% |
| CNC(=O)c1cc(Oc2ccc3nc(NC(=O)c4ccc5ncccc5c4)sc3c2)ccn1 | 106% |
| COc1ncc(-c2ccc3nccc(C#CCCCCC(=O)O)c3c2)cc1NS(=O)(=O)c1ccc(F)cc1F | 22.7% |
| CCc1ccc(C2=C/C(=C/c3ccccc3)C(=O)N2CCc2ccc(S(N)(=O)=O)cc2)cc1 | 109% |
| Cc1ccc(-c2cn(C/C=C3\C=CN(S(=O)(=O)c4ccccc4)CC3)nn2)cc1 | 120% |
| CCN1c2ccccc2C(Cl)(c2ccc(N(C)C)cc2)c2ccccc21 | 107% |
| COc1ccc(-c2ccc(NNC(=O)c3ccc(F)cc3)nn2)cc1OC | 50.3% |
| c1ccc(-c2nnc(-c3c[nH]c4ncccc34)s2)cc1 | 125% |
| COc1c(B(O)O)cccc1-c1nc2ccc3[nH]ncc3c2c2c1CCC2 | 89.9% |
| O=C1/C(=C\c2cccn2Cc2ccccc2)c2ccccc2N1c1c(Cl)cccc1Cl | 38.7% |
| CN(C)c1ccc(-c2ccc(-c3ccc(C(=N)N)cc3)s2)cc1 | -55.2% (active) |
| CC(C)(C)c1cc(C(=O)Nc2ccc(C(=O)NCCN)cc2)cc(C(C)(C)C)c1 | 49.3% |
| CC1=CC[C@@H]2C(C)(C)[C@@H](O)CC[C@@]2(C)[C@@H]1COc1ccc2ccc(=O)oc2c1 | 98% |
| CCn1cc(-c2cc(-c3ccc(Cl)cc3)nc(N)n2)c(-c2ccc(Br)cc2)n1 | 68.7% |
| COc1cc(-c2cc(-c3ccc(Nc4ncnc5cc(Cl)ccc45)cc3)nc(N3CCCCC3)n2)cc(OC)c1OC | 96.1% |
| Cn1cc(-c2nnc(-c3ccccc3)s2)c2cc(Br)cnc21 | 94.9% |
| CC(=O)Nc1ccc2nc3ccc(NC(C)=O)cc3[n+](-c3ccccc3)c2c1 | 113% |
| Cc1cccc(C[C@H](NC(=O)Nc2ccc(Cl)cc2F)C(=O)N[C@@H]2C(=O)N3C[C@H](O)C[C@H]3C(=O)N3CCCC[C@H]3C(=O)N[C@@H](C)C(=O)N3C[C@H](C)C[C@H]3C(=O)O[C@H]2C)c1 | 6.86% (active) |

Reference: PubChem BioAssay (NCI)
